# Shown is part of a subset that was picked to be rich in the strongest signals.
# Legend:
# Assay in all cases: glycan array binding signal (z-score within array); higher = stronger binding
# Details in all cases: glycan notation: IUPAC condensed, linker removed
# [1] = target: GlcNAc(a1-4)Gal(b1-4)GlcNAc(b1-3)Gal(b1-4)GlcNAc
# Summary of the method: (§1)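 Arrays were curated from the Consortium for Functional Glycomics database, 3228 in total, and kept only where the protein sequence was available. Binding is expressed as a within-array Z-score. This score was averaged across arrays of the same protein sequence at different concentrations or buffers and across linkers, and negative values can be read as non-binding.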
# [2] = target: GlcNAc(a1-4)Gal(b1-4)GlcNAc(b1-3)Gal(b1-4)GlcNAc(b1-3)Gal(b1-4)GlcNAc
# Summary of the method: as §1
# [3] = target: GlcNAc(b1-2)Man(a1-3)[GlcNAc(b1-2)Man(a1-6)]Man(b1-4)GlcNAc(b1-4)GlcNAc
# Summary of the method: as §1
# [4] = target: GlcNAc(b1-3)Gal(b1-4)GlcNAc(b1-3)Gal(b1-4)GlcNAc(b1-2)[GlcNAc(b1-3)Gal(b1-4)GlcNAc(b1-3)Gal(b1-4)GlcNAc(b1-6)]Man(a1-6)[GlcNAc(b1-3)Gal(b1-4)GlcNAc(b1-3)Gal(b1-4)GlcNAc(b1-2)Man(a1-3)]Man(b1-4)GlcNAc(b1-4)[Fuc(a1-6)]GlcNAc
# Summary of the method: as §1
# [5] = target: GlcNAc(b1-3)Gal(b1-4)GlcNAc(b1-6)[Gal(b1-3)]GalNAc
# Summary of the method: as §1
# [6] = target: GlcNAc(b1-4)GlcNAc
# Summary of the method: as §1
# [7] = target: GlcNAc(b1-4)GlcNAc(b1-4)GlcNAc
# Summary of the method: as §1
# [8] = target: GlcNAc(b1-4)GlcNAc(b1-4)GlcNAc(b1-4)GlcNAc(b1-4)GlcNAc
# Summary of the method: as §1
# [9] = target: GlcNAc(b1-4)GlcNAc(b1-4)GlcNAc(b1-4)GlcNAc(b1-4)GlcNAc(b1-4)GlcNAc
# Summary of the method: as §1
# [10] = target: Man(a1-2)Man(a1-3)[Man(a1-3)[Man(a1-6)]Man(a1-6)]Man(b1-4)GlcNAc(b1-4)GlcNAc
# Summary of the method: as §1
# [11] = target: Neu5Ac(a2-3)Gal(b1-3)GlcNAc(b1-2)Man
# Summary of the method: as §1
# [12] = target: Neu5Ac(a2-3)Gal(b1-3)GlcNAc6S
# Summary of the method: as §1
# [13] = target: Neu5Ac(a2-3)Gal(b1-4)GlcNAc
# Summary of the method: as §1
# [14] = target: Neu5Ac(a2-3)Gal(b1-4)[Fuc(a1-3)]GlcNAc
# Summary of the method: as §1
# [15] = target: Neu5Ac(a2-3)Gal6S(b1-4)GlcNAc
# Summary of the method: as §1
# [16] = target: Neu5Ac(a2-6)Gal(b1-4)GlcNAc(b1-2)Man(a1-6)[Gal(b1-4)GlcNAc(b1-2)Man(a1-3)]Man(b1-4)GlcNAc(b1-4)GlcNAc
# Summary of the method: as §1
# [17] = target: Neu5Ac(a2-6)Gal(b1-4)GlcNAc(b1-3)Gal(b1-4)GlcNAc
# Summary of the method: as §1
# [18] = target: Neu5Ac(a2-6)GlcNAc(b1-4)GlcNAc(b1-4)GlcNAc
# Summary of the method: as §1
# [19] = target: Neu5Ac9Ac(a2-3)Gal(b1-4)GlcNAc
# Summary of the method: as §1
binder,measurement,setting,value
"AAA (Anguilla anguilla), Q7SIC1 (protein) VIPEGYTQENVAVRGKATQSAQLRGEHAANSEASNAIDGNRDSNFYHGSCTHSSGQANPWWRVDLLQVYTITSVTITNRGDCCGERISGAEINIGQHLASNGVNNPECSVIGSMATGETKTFHCPAPMIGRYVVTYLPTSESLHLCEVEVNVDKPAAA",glycan array binding signal (z-score),[1],1.96
same,glycan array binding signal (z-score),[2],2.29
same,glycan array binding signal (z-score),[3],-0.274
same,glycan array binding signal (z-score),[4],0.944
same,glycan array binding signal (z-score),[5],-0.298
same,glycan array binding signal (z-score),[6],2.2
same,glycan array binding signal (z-score),[7],5.55
same,glycan array binding signal (z-score),[8],7.88
same,glycan array binding signal (z-score),[9],6.77
same,glycan array binding signal (z-score),[10],-0.106
same,glycan array binding signal (z-score),[11],-0.023
same,glycan array binding signal (z-score),[12],0.003
same,glycan array binding signal (z-score),[13],-0.086
same,glycan array binding signal (z-score),[14],-0.098
same,glycan array binding signal (z-score),[15],-0.179
same,glycan array binding signal (z-score),[16],-0.183
same,glycan array binding signal (z-score),[17],-0.202
same,glycan array binding signal (z-score),[18],2.46
same,glycan array binding signal (z-score),[19],-0.102
